High-throughput results from PubChem BioAssay.
Sampled rows, rich in hits. Any-hit rate of the full collection: about 7.5%.
SMN2 splice enh = enhancers of SMN2 splice variant expression; HEK293 SMN2-luciferase splicing reporter, luminescence, 30-36 h; Potency, µM (series often up to 46.1 µM), usual class: activators; 2.8% of 210,000 active; also: nearly all actives have a fitted effect of over 55% in size
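HEK293 cells carry an SMN2 minigene-luciferase reporter in which exon 7 inclusion puts luciferase in frame. Cells were seeded at 2000 cells/well, attached for 10-12 hours, then exposed to compounds for 30-36 hours at 37C before ONE-Glo luminescence.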
Rab9 promoter act = activates the Rab9 promoter; Huh7 Rab9 promoter-luciferase reporter, luminescence, 24 h; Potency, µM (highest dose often 9.22 µM), actives largely listed as activators; 2.8% of 320,000 active; also: nearly all actives have a fitted effect of over 60% in size
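Huh7 reporter line, Rab9 promoter upstream of luciferase. Compound exposure 24 h at 37 °C in reduced-serum medium with 10% FBS. Read-out: luminescence.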
FLuc counter = firefly luciferase modulation, counter-screen for miR-21 project | P08659 | purified FLuc, Km substrates, luminescence inhibition | Potency, µM (series often up to 57.5 µM), most hits filed as inhibitors | 6.9% of 360,000 active; also: nearly all actives have a fitted effect of over 55% in size
Target sequence (P08659 whole entry, looked up): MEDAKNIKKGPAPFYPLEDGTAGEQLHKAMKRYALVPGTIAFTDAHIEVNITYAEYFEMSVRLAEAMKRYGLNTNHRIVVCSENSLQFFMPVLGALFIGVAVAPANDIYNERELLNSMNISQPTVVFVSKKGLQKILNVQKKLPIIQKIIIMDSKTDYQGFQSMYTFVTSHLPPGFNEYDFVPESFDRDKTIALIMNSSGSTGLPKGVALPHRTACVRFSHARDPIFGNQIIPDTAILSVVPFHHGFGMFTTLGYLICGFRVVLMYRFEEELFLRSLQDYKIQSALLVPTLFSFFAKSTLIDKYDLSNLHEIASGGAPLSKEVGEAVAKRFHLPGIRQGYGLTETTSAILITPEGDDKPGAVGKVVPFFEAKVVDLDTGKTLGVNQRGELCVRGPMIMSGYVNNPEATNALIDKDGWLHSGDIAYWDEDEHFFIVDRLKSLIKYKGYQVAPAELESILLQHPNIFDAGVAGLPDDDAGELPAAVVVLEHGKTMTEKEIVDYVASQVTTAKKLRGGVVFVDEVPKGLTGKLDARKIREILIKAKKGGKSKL
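Purified P. pyralis luciferase (10nM final) with 10uM D-luciferin and 10uM ATP (Km levels) in 50mM Tris acetate pH 7.5, 10mM Mg acetate, 0.01% Tween-20, 0.05% BSA; qHTS 6-point titration, ~60 µM downward; luminescence read.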
NPC1 prom act = activators of NPC1 promoter. Huh7 NPC1 promoter luciferase reporter, 24 h. Potency, µM (top dose mostly 9.22 µM), most hits filed as activators. 2.4% of 320,000 active. AID 485313; also: nearly all actives have a fitted effect of over 60% in size
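Stable NPC1-promoter luciferase Huh7 line; cpd (DMSO) 24 h, 37 °C, 5% CO2; Amplite luciferase reagent 10 min RT; luminescence readout. qHTS format.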
ELG1 genotox = inducers of genotoxicity in HEK293T ELG1-luciferase cells; HEK293T ELG1-luciferase reporter, luminescence, 16 h; Potency, µM (top dose mostly 46 µM), most hits filed as activators; 1.3% of 330,000 active; AID 504466; also: nearly all actives have a fitted effect of over 60% in size
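Genotoxic stress is detected as increased luminescence from luciferase-tagged ELG1 in HEK293T cells, measured with ONE-Glo after a 16 hr treatment at 37 °C.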
Hits are given with their value; n = inactive; u = inconclusive; x = no result given; [ ] = remark or other dose. Calls follow the shape of the dose curve; as a rule, active = well fitted curve in the direction sought with a large enough effect; inconclusive = small, poorly fitted or top-dose-only effect, or another doubt; inactive = no such curve, though single readings can be large; an effect the other way counts as inactive or inconclusive.

SMILES	SMN2 splice enh	Rab9 promoter act	FLuc counter	NPC1 prom act	ELG1 genotox
c1ccc(-n2nnc3c(N4CCOCC4)ncnc32)cc1	n	0.316µM	1.51µM	0.316µM	u
Oc1ccc2ccccc2c1/C=N/n1cnnc1	n	n	n	n	n
Cc1cccc(-n2ncc3c(NCc4cccs4)ncnc32)c1	10µM	u	9.5µM	3.5µM	u
Cc1ccc(C(=O)CSc2n[nH]c(C)n2)cc1	n	n	u	n	u
Cc1ccnc(NC(=O)c2ccc3c(c2)S(=O)(=O)c2ccccc2C3=O)c1	x	n	15.1µM	u	n
Cc1ccc(/C=C/C(=O)Nc2nc3ccccc3[nH]2)cc1	10µM	1.78µM	u	3.16µM	10.3µM
CC1=NN(c2nc(-c3ccc(F)cc3)cs2)C(=O)C1	n	n	17µM	n	n
O=C(CCN1C(=O)/C(=C/c2ccc3c(c2)OCO3)SC1=S)Nc1cccc(C(=O)O)c1	x	n	21.3µM	n	n
COc1cccc(CNC(=O)CCNS(=O)(=O)c2ccc3c(c2)oc(=O)n3C)c1	n	n	n	n	n
Cc1c(C(=O)N2C[C@@H](C)O[C@@H](C)C2)oc2c(F)cccc12	x	u	15µM	u	u
Cc1cc2nc(CCN(C(=S)NCC(C)C)C3CCCC3)[nH]c2cc1C	n	n	n	n	n
COc1ccc(Nc2nccc(-c3cccc(N)c3)n2)cc1	x	u	2.7µM	1.8µM	n
Cc1[nH]c2ccccc2c1-c1cc(-c2cc(-c3c(C)[nH]c4ccccc34)on2)no1	n[9.22 µM]	x	x	x	x
CCn1c(=NC(=O)c2ccc3c(c2)OCCO3)sc2c(C)ccc(OC)c21	x	x	1.9µM	x	x
Cc1c(C)n(CCc2ccccc2)c2ncnc(NN)c12	x	n	n	n	n
COc1ccc(C(=O)Nn2c(SCc3ccc([N+](=O)[O-])cc3)nc3ccccc3c2=O)cc1	n	4µM	12µM	2.5µM	u
Cc1cc(C)c(C(=O)CSc2nnc(C)s2)c(C)c1	n	n[1.84 µM]	n	n	n
O=C(NN1C(=O)C2C(C1=O)C1C=CC2C12CC2)c1ccncc1 (stereo not given)	x	n	n	n	n
COc1cc(/C=N/n2cnnc2)ccc1OCCOc1ccccc1	n	n	n	n	n
c1ccc(-c2nc3ccccn3c2NCc2ccc3c(c2)OCO3)cc1	n	n	u	n	n
Cc1ccc(NC(=O)c2ccc3nc[nH]c3c2)nc1	x	n	n	n	n
COc1ccc(/C=N/NC(=O)c2ccccc2NC(=O)c2ccco2)c(OC)c1	x	n	5.4µM	n	n
COc1ccc(C(=O)O/N=C(\C)c2ccccc2)cc1	n	n	0.67µM	n	n
CCOc1ccc(C(=O)O/N=C(\N)c2ccccn2)cc1	x	0.501µM	0.0849µM	0.1µM	u
COCCCN1C(=O)c2ccc(C(=O)NCCc3ccccc3)cc2C1=O	x	u	6.01µM	n	u
SMILES	SMN2 splice enh	Rab9 promoter act	FLuc counter	NPC1 prom act	ELG1 genotox
Cc1cc(C)n2nc(C(=O)OCC(=O)c3ccccc3Cl)nc2n1	x	n	u	n	n
Cc1nn(-c2ccc(N3CCCC3)nn2)c(C)c1CCC(=O)Nc1ccccc1	x	x	n	x	x
Cc1cc(/C=C2\Cc3ccccc3C2=O)c(C)n1-c1ccccc1	4.5µM	n	0.19µM	n	1.2µM
Cc1oc2cc([N+](=O)[O-])c(O)c([N+](=O)[O-])c2c1C(=O)c1ccc(Cl)cc1	x	n	u	n	n
O=C(CN1C(=O)C2CCCCC2C1=O)Nc1nc(-c2ccc(F)cc2)cs1 (stereo not given)	x	n	n	n	n
CCOC(=O)C1=C(C)N=C2SC(C)C(=O)N2C1c1ccc(C(=O)OC)cc1 (stereo not given)	x	n	n	n	n
CC1C(=O)NN=C1C(=O)N/N=C\C(Br)=C\c1ccccc1 (stereo not given)	22µM	2.2µM	1.5µM	2.5µM	u
COc1ccc(C(=O)Oc2ccc(/C=N/O)cc2)cc1	n	n	6µM	n	n
Cc1nc2ccc(S(=O)(=O)N(C)CC(=O)NCCc3ccccc3)cc2s1	x	n	n	n	n[9.26 µM]
CC(=O)c1cccc(OCC(=O)N(C)CC(=O)Nc2ccc(F)cc2)c1	x	n	n	n	n
S=C(Nc1ccc(-c2nc3ccccc3[nH]2)cc1)Nc1cccnc1	x	1.4µM	13µM	u	u
CCOC(=O)c1ccc(Nc2nc3ccccc3nc2NS(=O)(=O)c2ccc(Cl)cc2)cc1	n	x	u	x	x
O=C(OCCOc1ccccc1Cl)c1ccc(-n2cnnn2)cc1	n	n	21µM	n	n
